Test results taken from PubChem BioAssay AID1159580 (chemical genetic matrix, 2015).
Hit rate of the full screen: of about 5,500 compounds, about 2,000 (36%) were called active. Inconclusive results (about 18%) are left out. No stated cut-off is given here; in the data, active means normalized growth mostly below about 0.91 (no sharp cut-off); inconclusive means no clear call, values can overlap the other calls; inactive means mostly above about 0.92. The list shows a part of the results.

Test: chemical genetic growth profiling, strain panel (AID 1159580);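 further: tested at 20 µM; growth read once vehicle control cultures reached saturation at 30 °C; 1 = growth at the plate median or of vehicle wells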
Settings: growth OD
[1] = S. cerevisiae deletion strains, locus YJR075W, strain HOC1, stronger effect = lower value
[2] = S. cerevisiae deletion strains, locus YMR307W, strain GAS1, stronger effect = lower value
[3] = S. cerevisiae deletion strains, locus YNL128W, strain TEP1, stronger effect = lower value
[4] = S. cerevisiae deletion strains, locus YNL322C, strain KRE1, stronger effect = lower value
[5] = S. cerevisiae deletion strains, locus YPL055C, strain LGE1, stronger effect = lower value
[6] = S. cerevisiae deletion strains, locus YPL241C, strain CIN2, stronger effect = lower value
[7] = S. cerevisiae deletion strains, locus YDL101C, strain DUN1, stronger effect = lower value
[8] = S. cerevisiae deletion strains, locus YHR030C, strain SLT2, stronger effect = lower value

Measured: normalized growth

CCCn1c(=O)c2[nH]c(-c3ccc(OCC(=O)NCCN)cc3)nc2n(CCC)c1=O
inactive: S. cerevisiae deletion strains, locus YAL040C, strain CLN3, stronger effect = lower value 1.05 | S. cerevisiae deletion strains, locus YCL061C, strain MRC1 (second series), stronger effect = lower value 0.984 | S. cerevisiae deletion strains, locus YDR363W, strain ESC2, stronger effect = lower value 0.983 | S. cerevisiae deletion strains, locus YER002W, strain NOP16, stronger effect = lower value 0.986 | [1] 0.99 | [2] 1.01 | [3] 0.973 | S. cerevisiae deletion strains, locus YNL175C, strain NOP13, stronger effect = lower value 0.98 | S. cerevisiae deletion strains, locus YNL197C, strain WHI3, stronger effect = lower value 0.977 | S. cerevisiae deletion strains, locus YNL224C, strain SQS1, stronger effect = lower value 0.999 | [4] 0.95 | S. cerevisiae deletion strains, locus YOR083W, strain WHI5 (second series), stronger effect = lower value 0.984 | [5] 0.973 | [6] 0.985

CSc1cccc(N2C(=O)CC(c3c(Cl)cccc3Cl)CC2=O)c1
inactive: S. cerevisiae deletion strains, locus YAR019C, strain CDC15, stronger effect = lower value 0.99 | S. cerevisiae deletion strains, locus YBL105C, strain PKC1, stronger effect = lower value 0.98 | S. cerevisiae deletion strains, locus YBR135W, strain CKS1, stronger effect = lower value 0.987 | S. cerevisiae deletion strains, locus YBR136W, strain MEC1, stronger effect = lower value 0.989 | S. cerevisiae deletion strains, locus YBR160W, strain CDC28, stronger effect = lower value 0.989 | S. cerevisiae deletion strains, locus YDL017W, strain CDC7, stronger effect = lower value 0.99 | S. cerevisiae deletion strains, locus YDL028C, strain MPS1, stronger effect = lower value 0.997 | [7] 0.987 | S. cerevisiae deletion strains, locus YDL108W, strain KIN28, stronger effect = lower value 0.988 | S. cerevisiae deletion strains, locus YDL132W, strain cdc53, stronger effect = lower value 0.982 | S. cerevisiae deletion strains, locus YDL214C, strain PRR2, stronger effect = lower value 0.997 | S. cerevisiae deletion strains, locus YDR052C, strain DBF4, stronger effect = lower value 0.988 | S. cerevisiae deletion strains, locus YDR054C, strain cdc34, stronger effect = lower value 0.983 | S. cerevisiae deletion strains, locus YDR226W, strain ADK1, stronger effect = lower value 0.983 | S. cerevisiae deletion strains, locus YDR477W, strain SNF1, stronger effect = lower value 0.992 | S. cerevisiae deletion strains, locus YER123W, strain YCK3, stronger effect = lower value 0.975 | S. cerevisiae deletion strains, locus YER133W, strain GLC7, stronger effect = lower value 0.993 | S. cerevisiae deletion strains, locus YFL009W, strain cdc4, stronger effect = lower value 0.966 | S. cerevisiae deletion strains, locus YFL029C, strain CAK1, stronger effect = lower value 0.986 | S. cerevisiae deletion strains, locus YFR003C, strain YPI1, stronger effect = lower value 0.983 | S. cerevisiae deletion strains, locus YFR019W, strain FAB1, stronger effect = lower value 0.971 | S. cerevisiae deletion strains, locus YFR028C, strain CDC14, stronger effect = lower value 0.986 | S. cerevisiae deletion strains, locus YGR040W, strain KSS1, stronger effect = lower value 0.987 | S. cerevisiae deletion strains, locus YGR052W, strain FMP48, stronger effect = lower value 1.02 | S. cerevisiae deletion strains, locus YGR092W, strain DBF2, stronger effect = lower value 0.985 | [8] 0.894 | S. cerevisiae deletion strains, locus YHR079C, strain IRE1, stronger effect = lower value 0.904 | S. cerevisiae deletion strains, locus YHR082C, strain KSP1, stronger effect = lower value 0.948 | S. cerevisiae deletion strains, locus YHR205W, strain SCH9, stronger effect = lower value 0.916 | S. cerevisiae deletion strains, locus YIL147C, strain SLN1, stronger effect = lower value 0.996 | S. cerevisiae deletion strains, locus YJL095W, strain BCK1, stronger effect = lower value 0.956 | S. cerevisiae deletion strains, locus YJL128C, strain PBS2, stronger effect = lower value 0.955 | S. cerevisiae deletion strains, locus YJL157C, strain FAR1, stronger effect = lower value 0.985 | S. cerevisiae deletion strains, locus YJR016C, strain ILV3, stronger effect = lower value 0.987 | S. cerevisiae deletion strains, locus YJR066W, strain TOR1, stronger effect = lower value 0.908 | S. cerevisiae deletion strains, locus YKL048C, strain ELM1, stronger effect = lower value 0.995 | S. cerevisiae deletion strains, locus YKL067W, strain YNK1, stronger effect = lower value 0.992 | S. cerevisiae deletion strains, locus YKL101W, strain HSL1, stronger effect = lower value 0.993 | S. cerevisiae deletion strains, locus YKL193C, strain SDS22, stronger effect = lower value 0.985 | S. cerevisiae deletion strains, locus YKL203C, strain TOR2, stronger effect = lower value 1.04 | S. cerevisiae deletion strains, locus YLR113W, strain HOG1, stronger effect = lower value 0.889 | S. cerevisiae deletion strains, locus YLR133W, strain CKI1, stronger effect = lower value 1 | S. cerevisiae deletion strains, locus YLR403W, strain SFP1, stronger effect = lower value 0.946 | S. cerevisiae deletion strains, locus YML070W, strain DAK1, stronger effect = lower value 0.995 | S. cerevisiae deletion strains, locus YMR001C, strain CDC5, stronger effect = lower value 0.992 | S. cerevisiae deletion strains, locus YMR205C, strain PFK2 (second series), stronger effect = lower value 0.997 | S. cerevisiae deletion strains, locus YMR277W, strain FCP1, stronger effect = lower value 0.983 | S. cerevisiae deletion strains, locus YNL006W, strain LST8, stronger effect = lower value 0.996 | S. cerevisiae deletion strains, locus YNL020C, strain ARK1, stronger effect = lower value 0.993 | S. cerevisiae deletion strains, locus YNL161W, strain CBK1, stronger effect = lower value 0.981 | S. cerevisiae deletion strains, locus YNL183C, strain NPR1, stronger effect = lower value 0.947 | S. cerevisiae deletion strains, locus YNL207W, strain RIO2, stronger effect = lower value 0.993 | S. cerevisiae deletion strains, locus YNL222W, strain SSU72, stronger effect = lower value 0.981 | S. cerevisiae deletion strains, locus YNL307C, strain MCK1 (second series), stronger effect = lower value 0.988 | S. cerevisiae deletion strains, locus YOL078W, strain AVO1, stronger effect = lower value 0.993 | S. cerevisiae deletion strains, locus YOL136C, strain PFK27, stronger effect = lower value 0.976 | S. cerevisiae deletion strains, locus YOR061W, strain CKA2, stronger effect = lower value 0.994 | S. cerevisiae deletion strains, locus YOR119C, strain RIO1, stronger effect = lower value 1 | S. cerevisiae deletion strains, locus YOR231W, strain MKK1, stronger effect = lower value 0.918 | S. cerevisiae deletion strains, locus YOR329C, strain SCD5, stronger effect = lower value 0.985 | S. cerevisiae deletion strains, locus YPL031C, strain PHO85, stronger effect = lower value 0.989 | S. cerevisiae deletion strains, locus YPL153C, strain RAD53, stronger effect = lower value 0.97 | S. cerevisiae deletion strains, locus YPL204W, strain HRR25, stronger effect = lower value 0.981 | S. cerevisiae deletion strains, locus YPL209C, strain IPL1, stronger effect = lower value 0.989 | S. cerevisiae deletion strains, locus YPL256C, strain CLN2, stronger effect = lower value 0.924 | S. cerevisiae deletion strains, locus YPR025C, strain CCL1, stronger effect = lower value 0.986 | S. cerevisiae deletion strains, locus YPR106W, strain ISR1, stronger effect = lower value 0.979 | S. cerevisiae deletion strains, locus YPR111W, strain DBF20, stronger effect = lower value 0.977 | S. cerevisiae deletion strains, strain NNK1, stronger effect = lower value 0.983 | S. cerevisiae deletion strains, strain TSCII, stronger effect = lower value 0.982
active: S. cerevisiae deletion strains, locus YJR066W, strain TOR1 (second series), stronger effect = lower value 0.566

O=C(CC(Nc1ccccc1)c1ccccc1)C1CC1 (stereo not given)
inactive: S. cerevisiae deletion strains, locus YAL013W, strain DEP1, stronger effect = lower value 1 | S. cerevisiae deletion strains, locus YBR229C, strain ROT2, stronger effect = lower value 0.99 | S. cerevisiae deletion strains, locus YCL061C, strain MRC1, stronger effect = lower value 0.974 | [7] 0.988 | S. cerevisiae deletion strains, locus YDL134C, strain PPH21, stronger effect = lower value 0.982 | S. cerevisiae deletion strains, locus YDR150W, strain NUM1, stronger effect = lower value 0.982 | S. cerevisiae deletion strains, locus YEL061C, strain CIN8, stronger effect = lower value 0.992 | S. cerevisiae deletion strains, locus YGR078C, strain PAC10, stronger effect = lower value 1.03 | [8] 0.968 | S. cerevisiae deletion strains, locus YHR087W, strain rtc3, stronger effect = lower value 1.04 | S. cerevisiae deletion strains, locus YJL187C, strain SWE1, stronger effect = lower value 1 | S. cerevisiae deletion strains, locus YJR043C, strain POL32, stronger effect = lower value 0.996 | [1] 0.969 | S. cerevisiae deletion strains, locus YLR039C, strain RIC1, stronger effect = lower value 0.869 | S. cerevisiae deletion strains, locus YLR058C, strain SHM2 (second series), stronger effect = lower value 0.998 | S. cerevisiae deletion strains, locus YLR085C, strain ARP6, stronger effect = lower value 0.992 | S. cerevisiae deletion strains, locus YLR262C, strain YPT6, stronger effect = lower value 0.938 | S. cerevisiae deletion strains, locus YML094W, strain GIM5, stronger effect = lower value 1.01 | S. cerevisiae deletion strains, locus YMR219W, strain ESC1, stronger effect = lower value 0.994 | S. cerevisiae deletion strains, locus YMR263W, strain SAP30, stronger effect = lower value 1.01 | [2] 1.19 | [3] 0.989 | S. cerevisiae deletion strains, locus YNL153C, strain GIM3, stronger effect = lower value 1.01 | S. cerevisiae deletion strains, locus YNL298W, strain CLA4 (second series), stronger effect = lower value 0.985 | [4] 0.982 | S. cerevisiae deletion strains, locus YNR030W, strain Alg12, stronger effect = lower value 1 | [5] 1.02 | [6] 0.981 | S. cerevisiae deletion strains, locus YPR135W, strain CTF4, stronger effect = lower value 0.915 | S. cerevisiae strains, strain wild type, stronger effect = lower value 0.979
